Compound activity: PubChem, Broad Institute
The list is a sample of the results.
aSyn UTR act: Activators via SNCA 5'UTR binding, MLPCN; alpha-synuclein 5'UTR reporter, activators screen; activity score, % (tested at 7.5 µM), hits read low; 300,000 tested, 7.1% active; in the data active means activity score below about -60%
Numbers without * were called inactive.

How did O=C(Nc1nc(-c2ccccc2)cs1)c1ccccc1NS(=O)(=O)c1ccc(F)cc1 do in these assays?
aSyn UTR act: 63

How did Cc1ccc(NC(=O)c2cc(-c3ccccc3O)n[nH]2)cc1Cl do in these assays?
aSyn UTR act: -110*

Results for CS(=O)(=O)N1CCN(c2ccccc2NC(=O)c2ccc([N+](=O)[O-])o2)CC1 ?
aSyn UTR act: -123*

How did Cc1nc(C)c(-c2csc(Nc3ccccn3)n2)s1 do in these assays?
aSyn UTR act: -85*

How did Cc1cc(=O)oc2cc(NC(=O)c3ccccc3Cl)ccc12 do in these assays?
aSyn UTR act: -201*

How did CC(=O)Nc1cccc(N/C=C(\C=O)c2nc3ccccc3o2)c1 do in these assays?
aSyn UTR act: -102*

How did C/C(=N\N1CCN(Cc2ccccc2)CC1)c1ccco1 do in these assays?
aSyn UTR act: -80*

Results for Cc1nc(NC(=O)CCc2ccccc2)ccc1Br ?
aSyn UTR act: -145*

What do the screens show for `COc1cccc(CNc2ccc3c(c2)ncn3C(C)C)c1OC`?
aSyn UTR act: -87*

What do the screens show for `O=C(NCc1ccccn1)Nc1cccc(Cl)c1`?
aSyn UTR act: -177*

What do the screens show for `Cc1nnc(SCC(=O)NC(=O)Nc2ccc3c(c2)OCCO3)n1N`?
aSyn UTR act: -114*

Results for Cc1ccc(NCCC(=O)c2cccs2)cc1C ?
aSyn UTR act: -187*

How did Cc1nc(CNC(=O)c2cc(COc3c(F)cccc3F)on2)cs1 do in these assays?
aSyn UTR act: 41

What do the screens show for `C/C=C/C=C/C(=O)Nc1nccs1`?
aSyn UTR act: -77*

What do the screens show for `COc1ccccc1-c1c(C(F)(F)F)oc2cc(OS(C)(=O)=O)ccc2c1=O`?
aSyn UTR act: -101*

What do the screens show for `CCNC(=O)NC(=O)C(C)Oc1ccc(Br)cc1Br` (stereo not drawn)?
aSyn UTR act: -78*

How did O=C(Nc1ccc(F)cc1)c1ccc2c(=O)n3c(nc2c1)CCCCC3 do in these assays?
aSyn UTR act: -104*

What do the screens show for `CCNC(=S)NNC(=O)c1cc(-c2cccc(C)c2)nc2ccccc12`?
aSyn UTR act: -116*

How did CCOC(=O)c1sc(/N=C/c2c(O)ccc3ccccc23)cc1C do in these assays?
aSyn UTR act: -73*

How did COc1ccccc1N1CCN(/N=C/c2cc(Br)ccc2F)CC1 do in these assays?
aSyn UTR act: -93*

How did CCc1ccc(NCc2nc3ccccc3c(=O)[nH]2)cc1 do in these assays?
aSyn UTR act: -138*

What do the screens show for `Nc1ccc2nc(-c3ccccn3)[nH]c2c1`?
aSyn UTR act: -161*

Results for COc1cc(OC)cc(C(=O)O/N=C(\N)c2cccc(C)c2)c1 ?
aSyn UTR act: -81*

What do the screens show for `Cc1nc(SCC(=O)c2cccs2)c2oc3ccccc3c2n1`?
aSyn UTR act: -134*

Results for OCCOc1ccc(C2=NCCO2)cc1 ?
aSyn UTR act: -72*

How did CCCOc1ccc(/C=N/Nc2ccccc2[N+](=O)[O-])c(OCCC)c1 do in these assays?
aSyn UTR act: -133*

What do the screens show for `N/C(=N\c1nc2ccccc2o1)NC(=O)c1ccccc1F`?
aSyn UTR act: -198*

Results for CN(c1cccc(NC(=O)COc2ccccc2)c1)S(C)(=O)=O ?
aSyn UTR act: -113*

How did Cc1cccc(/C=C2\CCC(=C3SCCCS3)C2=O)c1 do in these assays?
aSyn UTR act: 85

What do the screens show for `COc1cc(NS(=O)(=O)c2ccc(C)cc2)c2ncccc2c1`?
aSyn UTR act: 69

How did CCOc1ccc2cc(/C=C/C(=O)c3ccco3)c(Cl)nc2c1 do in these assays?
aSyn UTR act: -172*

What do the screens show for `Oc1ccccc1-c1cc(-c2ccc(F)cc2)n[nH]1`?
aSyn UTR act: -128*

What do the screens show for `CC(=O)c1ccc(N2CCN(C(=O)c3ccc(Cn4c(=S)[nH]c5ccc(N6CCOCC6)cc5c4=O)cc3)CC2)cc1`?
aSyn UTR act: -72*

What do the screens show for `N/C(=N\OC(=O)c1cccc(Cl)c1)c1cccnc1`?
aSyn UTR act: -114*

How did O=C(Nc1cccc(Cl)c1)c1cnn2cccnc12 do in these assays?
aSyn UTR act: -202*

Results for CC(=O)n1c2ccccc2c2nc3ccccc3nc21 ?
aSyn UTR act: -98*

What do the screens show for `O=[N+]([O-])c1ccc(/C=N/N/C(=N/c2ccccn2)c2ccccn2)cc1`?
aSyn UTR act: -125*

How did CC(=O)c1ccc(OCc2cc(C(=O)NC3CCCCC3)no2)cc1 do in these assays?
aSyn UTR act: -81*

Results for CSc1nc(O)c(N=Nc2ccc(F)cc2F)c(=O)[nH]1 ?
aSyn UTR act: -138*

What do the screens show for `O=[N+]([O-])c1cc(/C=N/n2cnnc2)ccc1N1CCCC1`?
aSyn UTR act: 65

What do the screens show for `COc1ccccc1OCCSc1nnnn1C1CCCCC1`?
aSyn UTR act: -81*

Results for Cc1ccnc(NC(=O)c2cccc(S(=O)(=O)N3CCCc4ccccc43)c2)c1 ?
aSyn UTR act: -128*

Results for O=S(=O)(c1ccc(Nc2ccc(-c3ccc4c(c3)OCCO4)nn2)cc1)N1CCCC1 ?
aSyn UTR act: -121*

What do the screens show for `COc1ccc2c(c1)sc(N)[n+]2Cc1cc(C)cc2cccnc12`?
aSyn UTR act: 114

Results for Cc1nn(-c2ccccc2)c(/N=C/c2ccccc2O)c1-c1ccccc1 ?
aSyn UTR act: -176*
